Source: PubChem BioAssay (NCI)
This is part of a sample that, as a whole, favours compounds with a hit. Of some 79,000 tested, about 15% had one in any assay. Values without a mark were called inactive. The source made the active and inactive calls. Cut-off read from the data, not from the text of the source: active = growth inhibition above about 70%; inactive = the rest.

How the values were obtained:
[1] = NCI Yeast Anticancer Drug Screen. Data for the rad50 strain (AID 155);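 note: 0% = growth of vehicle-only cultures of the same strain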; conditions: S. cerevisiae rad50 strain growth inhibition, stronger effect = higher value
In short: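 Cells are treated with compound, grown, and their growth is then scored against vehicle-only cultures of the same repair-deficient yeast strain.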

[2] = NCI Yeast Anticancer Drug Screen. Data for the mec2-1 strain (AID 157); conditions: S. cerevisiae mec2-1 strain, stronger effect = higher value
In short: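 Strain: mec2-1 (DNA repair/cell cycle alteration). Compound exposure, then growth measured; inhibition expressed relative to vehicle.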

[3] = NCI Yeast Anticancer Drug Screen. Data for the sgs1 mgt1 strain (AID 161);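 note: 0% = growth of cultures given vehicle only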; conditions: S. cerevisiae sgs1 mgt1 strain, stronger effect = higher value
In short: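 Test agents were incubated with a DNA-repair-mutant yeast strain. Growth was then read and compared against vehicle-treated controls.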

[4] = NCI Yeast Anticancer Drug Screen. Data for the cln2 rad14 strain (AID 165);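 note: 0% = growth equal to vehicle treated cultures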; conditions: S. cerevisiae cln2 rad14 strain, stronger effect = higher value
In short: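 Compounds are applied to the cln2 rad14 yeast strain, and growth is then compared with that of vehicle-treated cultures to give inhibition.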

[5] = NCI Yeast Anticancer Drug Screen. Data for the bub3 strain (AID 167); conditions: S. cerevisiae bub3 mutant strain, stronger effect = higher value
In short: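 Part of a panel of yeast mutants defective in DNA damage repair or cell cycle regulation. Each strain is grown with compound, and inhibition is calculated relative to solvent-treated cultures.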

[6] = NCI Yeast Anticancer Drug Screen. Data for the mlh1 rad18 strain (AID 175); conditions: S. cerevisiae mlh1 rad18 strain growth inhibition, stronger effect = higher value
In short: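 Read-out is yeast growth inhibition, calculated against vehicle-only controls. The compound was applied to a strain engineered with DNA damage repair alterations.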

[7] = at 5.0 µM (retest, dose inferred, filed as 0.5)
[8] = at 50.0 µM (retest, dose inferred, filed as 5.0)

Structure (SMILES)	growth inhibition [1, 7]	growth inhibition [1, 8]	growth inhibition ([1]; at 50.0 µM)	growth inhibition [2, 7]	growth inhibition [2, 8]	growth inhibition ([2]; at 50.0 µM)	growth inhibition [3, 7] [%]	growth inhibition [3, 8]	growth inhibition ([3]; at 50.0 µM)	growth inhibition [4, 7]	growth inhibition [4, 8]	growth inhibition ([4]; at 50.0 µM)	growth inhibition [5, 7]	growth inhibition [5, 8]	growth inhibition ([5]; at 50.0 µM)	growth inhibition [6, 7]	growth inhibition [6, 8]	growth inhibition ([6]; at 50.0 µM)
CCCCc1c2c(nc3c1CC/C(=C\c1ccc([N+](=O)[O-])cc1)C3=O)CCCC2	92% (active)	92% (active)	88.5% (active)	97% (active)	94% (active)	92.6% (active)	38	92% (active)	89.8% (active)	97% (active)	93% (active)	88.1% (active)	98% (active)	91% (active)	88.5% (active)	96% (active)	88% (active)	89.6% (active)
O=P(Nc1ccccc1)(OCc1ccccc1)OCc1ccccc1	-4%	98% (active)	98.5% (active)	12%	99% (active)	94.7% (active)	-4	99% (active)	98.8% (active)	13%	99% (active)	67%	0%	99% (active)	40.8%	5%	99% (active)	99.1% (active)
C#CC(=O)OCC#CCOC(=O)C#C	3%	77% (active)	97.5% (active)	0%	95% (active)	98.5% (active)	-9	83% (active)	78.2% (active)	-7%	15%	49.2%	1%	76% (active)	92.2% (active)	5%	96% (active)	96% (active)
O=[N+]([O-])c1cc2[nH]cnc2c([N+](=O)[O-])c1NCc1ccccc1	0%	47%	68.5%	0%	29%	34.3%	-1	45%	80.5% (active)	-2%	34%	24.2%	-4%	25%	33.1%	-3%	44%	72.5% (active)
CCCCCCCCCCNC(=O)C[n+]1cccc(C(=O)Nc2ccccc2)c1	4%	99% (active)	99.7% (active)	10%	100% (active)	99.8% (active)	-13	100% (active)	99.9% (active)	3%	99% (active)	99.2% (active)	-1%	99% (active)	99.6% (active)	28%	100% (active)	99.8% (active)
CC(C)=CCC/C(C)=C/CC/C(C)=C/CSc1ccccc1C(=O)O	22%	17%	76.3% (active)	10%	14%	75.8% (active)	14	10%	54.5%	8%	20%	10.2%	18%	19%	62.2%	22%	18%	41.5%
c1ccc(-c2ccc(-c3cnc(-c4ccc(-c5ccccc5)cc4)o3)cc2)cc1	4%	30%	90.2% (active)	3%	46%	53.4%	1	66%	93% (active)	-1%	42%	41.1%	8%	31%	93.2% (active)	-6%	64%	92.8% (active)
COc1ccc2nc3cc(Cl)ccc3c(NCCC[N+](C)(C)CCCCCCCCCC[N+](C)(C)CCCNc3c4ccc(Cl)cc4nc4ccc(OC)cc34)c2c1	44%	98% (active)	96% (active)	22%	98% (active)	88.3% (active)	29	98% (active)	95.8% (active)	24%	94% (active)	55.8%	21%	98% (active)	6.45%	41%	99% (active)	96.2% (active)
Cc1nn(C(=O)c2ccccc2O)c2c1C(c1ccc3ccccc3c1O)SC(N)=N2 (stereo not given)	8%	97% (active)	97.1% (active)	0%	95% (active)	92.5% (active)	-4	96% (active)	96.8% (active)	-9%	59%	92.1% (active)	-13%	97% (active)	97.8% (active)	9%	98% (active)	97.7% (active)
C=C1CCC[C@@]2(C)CC[C@@H](/C(C)=C\C=C\C(C)(C)O)C[C@H]12	0%	29%	83.1% (active)	-1%	32%	92.8% (active)	2	56%	92.5% (active)	-5%	0%	91.8% (active)	2%	28%	91.7% (active)	-2%	53%	88.8% (active)
